Rows were chosen to be rich in hits. Some 6.7% of all compounds tested hit in one or more screens of this group.
T cruzi growth-1: blocks T. cruzi growth in NIH3T3 culture; inhibition, % at 8.34 µM; hit rate 5.9% among 77,000; T. cruzi beta-gal in NIH3T3, GalScreen luminescence, 90 h;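 active = mean inhibition above about 93%, with at least 55% of replicates each passing it, limit read from the data, passing the limit was not always enough; inconclusive = only one of those two conditions holds; inactive = neither condition holds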
Pf Dd2 inh: blocks growth of Plasmodium falciparum Dd2 parasites | P. falciparum Dd2 growth, SYBR Green, 72 h; stronger effect = lower value | activity change, % at 10 µM | hit rate 2.3% among 94,000 | AID 1159554; in the data active = activity change below about -80%; inconclusive = no clear call, values can overlap the other calls
C diff growth: C. difficile growth inhibition; Clostridium difficile clinical isolate growth, OD600, 24 h; stronger effect = lower value; AID 1259249; growth activity, negative = inhibition, % at 16 µg/mL (by protocol); hit rate 0.25% among 86,000;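 active = mean growth activity at or below -80% and every replicate also at or below -80%; inconclusive = mean at or below -80% but some replicate above -80%; inactive = mean growth activity above -80%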
T cruzi growth-2: blocks T. cruzi growth in NIH3T3 host cells; AID 651739; shares compounds with T cruzi growth-1; hit rate 72% among 5,600; inhibition, % at 8.35 µM; T. cruzi beta-gal in NIH3T3, GalScreen luminescence, 90 h;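 active = mean replicate inhibition above about 95% and at least 55% of replicates individually reaching it, limit read from the data; inconclusive = only one of the two criteria is met; inactive = neither criterion is met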
T cruzi growth-3: inhibitors of T. cruzi proliferation; shares compounds with T cruzi growth-1; T. cruzi beta-gal in NIH3T3, GalScreen luminescence, 90 h; inhibition, % at 2.09 µM; hit rate 21% among 5,600;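 active = mean inhibition above about 95%, with at least 55% of replicates also reaching it, limit read from the data; inconclusive = meets just one of the two conditions; inactive = meets neither condition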
3T3 cytotox: cytotoxicity in mouse NIH/3T3 fibroblasts; AID 651742; NIH/3T3 viability, CellTiter-Glo ATP luminescence, 90 h; shares compounds with T cruzi growth-1; hit rate 14% among 5,600; cytotoxicity (signal decrease), % at 8.35 µM;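 active = mean signal decrease across replicates above about 35% based on untreated-well scatter, with enough replicates individually passing, limit read from the data; inconclusive = no rule stated though some were filed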
3T3 cytotox 2: kills mouse NIH/3T3 fibroblasts; shares compounds with T cruzi growth-1; hit rate 56% among 5,600; inhibition, % at 24.9 µM; NIH/3T3 viability, CellTiter-Glo ATP luminescence, 90 h;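 active = mean loss of cell viability signal at or above a set limit, and enough replicates individually reaching it; inconclusive = meets only the mean limit or only the replicate share; inactive = meets neither condition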
Numbers stand for hits; 0 = inactive; ? = inconclusive; - = no result given.

SMILES	T cruzi growth-1	Pf Dd2 inh	C diff growth	T cruzi growth-2	T cruzi growth-3	3T3 cytotox	3T3 cytotox 2
O=C(C1CCCCC1)N1CC(=O)N2[C@@H](CO)[C@H](c3ccc(Br)cc3)[C@@H]2C1	-	0	0	-	-	-	-
COc1ccc(CN2C[C@@H](O)COC[C@@H]3O[C@H](CC(=O)NCc4ccccc4Cl)CC[C@H]32)cc1	0	0	0	-	-	-	-
N#C[C@H]1[C@@H](c2ccc(C#Cc3ccc(F)cc3)cc2)[C@H](CO)N1C(=O)C1CCC1	0	0	0	-	-	-	-
CCS(=O)(=O)N1CCCCN2[C@H](CO)[C@H](c3ccc(-c4ccccc4F)cc3)[C@@H]2C1	96	0	0	0	0	0	0
C[C@H](CO)N1C[C@H](C)[C@H](CN(C)Cc2cccc(F)c2)Oc2cc(-c3ccc(F)cc3)ccc2S1(=O)=O	0	0	0	-	-	-	-
COc1ccccc1-c1cn(CC[C@@H]2CC[C@@H](NC(=O)Cc3ccccn3)[C@@H](CO)O2)nn1	0	0	0	-	-	-	-
O=C(NC1CCCC1)N1CCCCN2[C@H](C1)[C@@H](c1ccc(/C=C/c3ccccc3)cc1)[C@@H]2CO	0	0	0	-	-	-	-
C[C@@H]1CN([C@@H](C)CO)C(=O)Cc2cc(NC(=O)Nc3ccc4c(c3)OCO4)ccc2O[C@@H]1CN(C)Cc1ccccc1	0	0	0	-	-	-	-
C[C@@H]1CCCCO[C@@H](CN(C)S(=O)(=O)c2cn(C)cn2)[C@H](C)CN([C@@H](C)CO)C(=O)c2cc(NC(=O)NC3CCCCC3)ccc2O1	0	0	0	-	-	-	-
C[C@@H]1CCCCO[C@@H](CN(C)Cc2ccc(C(F)(F)F)cc2)[C@@H](C)CN([C@@H](C)CO)C(=O)c2cc(NC(=O)CCC(F)(F)F)ccc2O1	0	0	0	-	-	-	-
COCCN(C[C@H]1[C@@H](c2ccccc2)[C@H](CO)N1C(C)=O)C(=O)c1ccncc1	?	0	0	0	0	0	0
C[C@H](CO)N1C[C@H](C)[C@H](CN(C)C(=O)C2CC2)OCc2ccccc2-c2c(n(C)c3ccccc23)C1=O	?	0	0	0	0	0	38
C[C@@H]1CN([C@@H](C)CO)C(=O)c2c(c3ccccc3n2C)-c2ccccc2CO[C@H]1CN(C)C	?	0	0	?	0	0	0
COc1ccc(NC(=O)Nc2ccc3c(c2)C(=O)N([C@H](C)CO)C[C@@H](C)[C@H](CN(C)S(=O)(=O)c2ccc(OC)cc2)O3)cc1	0	0	0	-	-	-	-
CN1C[C@@H](O)COC[C@@H]2O[C@H](CC(=O)N3CCN(c4ccccc4)CC3)CC[C@H]21	109.1	0	0	0	0	0	0
COc1cccc(S(=O)(=O)N2CC[C@@H]3[C@H]2c2cc(C#Cc4cccnc4)ccc2N[C@@H]3CO)c1	?	0	0	107	0	0	43
CO[C@@H]1CN(C)C(=O)c2ccc(NC(=O)Nc3cccc(F)c3)cc2OC[C@@H](C)N(C(=O)Nc2c(C)noc2C)C[C@@H]1C	-	0	0	-	-	-	-
Cc1ccc(S(=O)(=O)N(C)C[C@H]2Oc3cc(Br)ccc3S(=O)(=O)N([C@H](C)CO)C[C@@H]2C)cc1	110.1	0	0	107.0	0	0	60.6
C[C@@H]1CCCCO[C@H](CN(C)CC2CCCCC2)[C@H](C)CN([C@H](C)CO)C(=O)c2cc(NC(=O)c3ccncc3)ccc2O1	0	0	-	-	-	-	-
C[C@@H]1CN([C@H](C)CO)C(=O)Cc2cc(NC(=O)Nc3ccc(F)cc3)ccc2O[C@H]1CN(C)C(=O)Nc1ccc(C(F)(F)F)cc1	0	0	0	-	-	-	-
CC(C)NC(=O)Nc1ccc2c(c1)C(=O)N([C@@H](C)CO)C[C@@H](C)[C@@H](CN(C)C(=O)Nc1cccc3ccccc13)OCCCC[C@@H](C)O2	0	0	0	-	-	-	-
C[C@H]1CN([C@@H](C)CO)C(=O)Cc2cc(NC(=O)CCCCCC(=O)Nc3ccccc3N)ccc2O[C@H]1CN(C)C(=O)Nc1ccccc1	0	0	0	-	-	-	-
C[C@@H]1CCCCO[C@@H](CN(C)Cc2ccc(C(F)(F)F)cc2)[C@H](C)CN([C@H](C)CO)C(=O)c2cc(NC(=O)Nc3ccccc3)ccc2O1	0	0	0	-	-	-	-
C[C@H]1CN([C@@H](C)CO)C(=O)c2cc(/C=C/c3ccccc3)cnc2O[C@@H]1CN(C)S(=O)(=O)c1ccccc1F	126	0	0	104	0	0	37
CCC(=O)Nc1ccc2c(c1)C(=O)N(C)[C@@H]1CC[C@H](CC(=O)NCCc3ccccc3)O[C@@H]1CO2	0	0	0	-	-	-	-
SMILES	T cruzi growth-1	Pf Dd2 inh	C diff growth	T cruzi growth-2	T cruzi growth-3	3T3 cytotox	3T3 cytotox 2
Cc1noc(C)c1NC(=O)Nc1ccc2c(c1)C(=O)N([C@@H](C)CO)C[C@@H](C)[C@H](CN(C)Cc1ccc(C(F)(F)F)cc1)OCCCC[C@H](C)O2	0	0	0	-	-	-	-
C[C@H](CO)N1C[C@H](C)[C@H](CN(C)CC2CC2)Oc2ccc(NC(=O)Nc3ccc(C(F)(F)F)cc3)cc2CC1=O	0	0	0	-	-	-	-
CC(C)NC(=O)Nc1cccc2c1O[C@H](CN(C)Cc1ccc(C(=O)Nc3ccccc3N)cc1)[C@H](C)CN([C@H](C)CO)C2=O	-	0	0	-	-	-	-
CO[C@H]1CN(C)C(=O)c2ccc(NC(C)=O)cc2OC[C@H](C)N(C(=O)C2CCOCC2)C[C@@H]1C	-	0	0	-	-	-	-
CCN1[C@@H]2c3ccc(-c4cccc(F)c4)c(=O)n3C[C@H]1[C@H](CO)[C@H]2C(=O)NCCCN(C)C	0	-	0	-	-	-	-
CO[C@H]1CN(C)C(=O)c2ccc(NC(=O)c3ccc(F)cc3)cc2OC[C@H](C)N(C(=O)CC2CC2)C[C@H]1C	0	0	-	-	-	-	-
C[C@H]1CCCCO[C@@H](CN(C)C(=O)C2CCCCC2)[C@@H](C)CN([C@@H](C)CO)C(=O)c2cc(NC(=O)C3CCCCC3)ccc2O1	0	?	0	-	-	-	-
O=C(C1CCC1)N1CCCCN2[C@H](CO)[C@@H](c3ccc(-c4cccc(F)c4)cc3)[C@H]2C1	0	0	0	-	-	-	-
C[C@@H]1CCCCO[C@@H](CN(C)Cc2ccc(C(F)(F)F)cc2)[C@@H](C)CN([C@H](C)CO)C(=O)c2cc(NC(=O)Nc3ccc4c(c3)OCO4)ccc2O1	100	0	-	101	0	0	0
C[C@@H]1CN([C@@H](C)CO)C(=O)c2c(c3ccccc3n2C)-c2ccccc2CO[C@H]1CN(C)C(=O)Nc1ccc2c(c1)OCO2	105	-82	0	0	0	0	0
C[C@H]1CN([C@@H](C)CO)S(=O)(=O)c2ccc(C3=CCCC3)cc2O[C@@H]1CN(C)Cc1cccnc1	103	0	0	105	104	55	63
C[C@@H]1CN([C@H](C)CO)C(=O)c2cccc(NC(=O)c3ccncc3)c2O[C@@H]1CN(C)Cc1ccncc1	0	0	0	-	-	-	-
C[C@H]1CN([C@@H](C)CO)C(=O)c2c(c3ccccc3n2C)-c2ccccc2CO[C@H]1CN(C)C(=O)Nc1cccc(C(F)(F)F)c1	-	0	0	-	-	-	-
O=C(C[C@@H]1C[C@H]2c3cc(NC(=O)Nc4ccc(C(F)(F)F)cc4)ccc3O[C@H]2[C@H](CO)O1)NCc1ccc(Cl)cc1	0	0	-	-	-	-	-

From PubChem
